# Compounds with a hit are over-represented: about 12% of the library has one in this group of screens.
# HP1b binding inh = blocks HP1-beta chromodomain binding to methylated histone tails | AlphaScreen HP1-beta / biotin-H3K9me3 peptide binding | Potency, µM (series often up to 114 µM), actives largely listed as inhibitors | hit rate 0.56% among 390,000 | AID 540317; also: nearly all actives have a fitted effect of over 70% in size
#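 HP1-beta protein (50 nM final) preincubated 30 min at room temperature with biotinylated H3(1-18)K9me3 peptide (50 nM) in PBS pH 7.4, 0.01% Tween-20, then compound added for 30 min. AlphaScreen streptavidin donor/nickel chelate acceptor beads (10 ug/mL final), 30 min dark, luminescence read.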
# Sfp PPTase inh = blocks B. subtilis Sfp PPTase activity; Q9F4F7; Biochemical Sfp PPTase activity, qHTS; Potency, µM, most hits filed as inhibitors; hit rate 3.5% among 310,000; AID 1490;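 also: the enzyme is Sfp with the accession as filed and its product quenches rhodamine fluorescence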
#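 Compounds were incubated with enzyme (final 15 nM) for 15 min at room temperature before substrate addition started the reaction. Fluorescence at 525 nm excitation, 598 nm emission was recorded immediately and after 30 minutes.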
# G9a inh = G9a (human) methyltransferase inhibition | AID 504332 | Potency, µM (titrated, usually from 102 µM), hits mostly inhibitors | G9a H3K9 monomethylation, AlphaScreen, 2 h | hit rate 8.8% among 350,000 | Q96KQ7; also: nearly all actives have a fitted effect of over 75% in size
#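 Signal arises when biotinylated H3K9 peptide, once monomethylated, bridges streptavidin donor and antibody-captured acceptor beads. Enzyme at 20 nM was preincubated 15 min with test compounds; peptide 500 nM and SAM 20 uM then reacted for 2 h.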
# JMJD2A Tudor inh = JMJD2A Tudor domain (human) inhibition. AlphaScreen JMJD2A-Tudor / H3K4me3 peptide binding. AID 504339. Potency, µM (highest dose often 114 µM), most hits filed as inhibitors. hit rate 4.4% among 390,000. O75164; also: nearly all actives have a fitted effect of over 50% in size
# BAZ2B inh = BAZ2B (human) inhibition. hit rate 4.4% among 360,000. Q9UIF8. AlphaScreen BAZ2B-H3K14Ac peptide displacement. Potency, µM (series often up to 114 µM), most hits filed as inhibitors. AID 504333; also: nearly all actives have a fitted effect of over 60% in size
#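 Compounds, titrated to a top concentration of 110 uM, were incubated 30 min at room temperature with preformed BAZ2B/acetyl-K14 H3 peptide complex (50 nM each). Proximity signal was measured by AlphaScreen after 20 min with beads.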
# L3MBTL1 block = blocks human L3MBTL1; AlphaScreen L3MBTL1–H3K9me1 peptide binding; Potency, µM (top dose mostly 57.1 µM), most hits filed as inhibitors; hit rate 0.66% among 230,000; AID 485360; also: nearly all actives have a fitted effect of over 60% in size
#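 L3MBTL1 50 nM + b-AHA-H3(1-15)K9me1 75 nM, 30 min RT; compound added, 30 min RT; streptavidin donor/Ni-chelate acceptor beads 10 ug/mL each final, 30 min RT dark; AlphaScreen read.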
# Hits are given with their value; – = inactive; ? = inconclusive; · = no result shown; ! = a repeat was not active; [ ] = another dose, or the depositor's remark. Calls follow the shape of the dose curve; as a rule, active = well fitted curve in the direction sought with a large enough effect; inconclusive = small, poorly fitted or top-dose-only effect, or another doubt; inactive = no such curve, though single readings can be large; an effect the other way counts as inactive or inconclusive.
SMILES,HP1b binding inh,Sfp PPTase inh,G9a inh,JMJD2A Tudor inh,BAZ2B inh,L3MBTL1 block
Cc1cccc(NC(=O)Cn2c(O)c(N=NC(=O)c3ccncc3)c3ccccc32)c1,–,–,–,–,?,–
CC1CN(C(=O)COC(=O)c2ccc(O)cc2)CC(C)O1 (configuration not stated),–,–,–,–,–,·
CCOC(=O)c1c(C)c(-c2ccccc2)n(CC(=O)NCc2cccc(OC)c2)c1C,–,·,–,–,–,·
Cc1cc(C)cc(OCC(=O)NCC(c2ccc(Cl)cc2)N2CCCCC2)c1 (configuration not stated),–,·,–,–,–,·
COc1ccc(NCC(=O)N/N=C/c2c(C)nn(Cc3ccccc3)c2Cl)cc1,–,–,?,?,45µM,?
O=C(/C=C/c1ccco1)NCC(=O)N/N=C/c1ccc(Cl)cc1,–,–,–,–,–,–
CCCn1c(=O)c(C)cn2nc(N)nc12,·,–,–,·,·,·
CCN(CC)CCNC(=O)c1cc2c(-c3cccc(OC)c3)nn(C)c2s1,–,–,79µM!,–,–,·
COc1ccc(N2CC(C(=O)Nc3nnc(SCC(=O)NCc4ccco4)s3)CC2=O)cc1 (configuration not stated),–,50.1µM,44.7µM,?,50.1µM,·
CCn1c2ccccc2c2cc(/C=N/n3c(-c4cc(C)[nH]n4)n[nH]c3=S)ccc21,–,–,2.5µM,?,–,–
CC1=C(C(=O)Nc2ccccc2)C(c2ccccc2[N+](=O)[O-])NC(=O)N1 (configuration not stated),–,20µM,?,–,–,–[11.4 µM]
CCCCNC(=O)CSc1nc(-c2ccc(OC)cc2)cc(C(F)(F)F)n1,–,·,–,–,–,·
O=C(N/N=C/c1ccc(O)c2ncccc12)c1cccc(Br)c1,–,–,–,22.4µM,8.91µM,7.94µM
Cc1ccc2oc(=O)c(/C=C(\O)c3ccccc3)nc2c1,–,?,7.9µM,–,–,·
CC(C)(C)c1ccc(C(=S)N2CCN(c3ccccc3)CC2)cc1,?,50µM,20µM,–,–,?
COc1ccc(CNC(=O)Cc2ccc(NC(=O)N3CCCCc4ccccc43)cc2)cc1,–,·,–,–,–,·
Cc1ccc(-n2nc(C(=O)Nc3cccc(C#N)c3)c3c4ccccc4n(C)c3c2=O)cc1,–,·,–,–,·,·
CCN(CC)CCN(C(=O)c1ccc(C(=O)c2ccccc2)cc1)c1nc2ccc(OC)cc2s1,–,–,45µM,?,?,·
O=C(N/N=C/c1cccs1)c1ccccn1,–,50µM,6.3µM,–,?,–
COc1ccc(NC2CCCN(C(=O)c3ccc(C)nc3)C2)cc1 (configuration not stated),–,–,40µM,–,–,·
O=C(CSCCc1ccccn1)Nc1ccccn1,–,–,56µM,–,–,–
C=CCn1c(CC(=O)OC)csc1=Nc1ccc(C(C)=O)cc1,–,–,?,–,?,–
Cc1nc2ccccn2c1C(=O)N/N=C/c1ccc([N+](=O)[O-])o1,?,–,50µM,40µM,45µM,?
CC(C)OCCCN1CN(S(=O)(=O)c2ccccc2)c2nc3ccccc3nc21,–,–,32µM,–,?,–
O=C(O)CC/C(=N\NC(=O)c1ccncc1)c1ccccc1,–,–,·,25.1µM,–,–
SMILES,HP1b binding inh,Sfp PPTase inh,G9a inh,JMJD2A Tudor inh,BAZ2B inh,L3MBTL1 block
CCOc1ccccc1NC(=O)c1cn(C2CCCC2)c(=O)c2c1c1ccccc1n2C,–,·,–,–,–,·
COc1ccc2oc(C(=O)NCc3cc(OC)c(OC)cc3OC)c(C)c2c1,?,–,?,35µM,?,·
S=C(Nc1ccccc1)c1ccccn1,?,45µM!,–[12.7 µM],56µM,35µM,·
CCCCN(CCCNC(=O)c1c(C)oc2nc[nH]c(=O)c12)Cc1ccccc1,–,·,–,–,–,·
COc1cc(NC(C)CCc2ccccc2)cc(OC)c1OC (configuration not stated),?,–,·,45µM,?,–
O=C(/C=C/c1ccco1)NCC(=O)N/N=C/c1ccc([N+](=O)[O-])cc1,?,?,?,14µM,?,?
Nc1nonc1C(=O)NCCN=Cc1ccccc1O,–,89.1µM,–[0.0925 µM],–,?,–
O=C(CN1C(=O)NC(Cc2c[nH]c3ccccc23)C1=O)NCCc1ccccc1 (configuration not stated),–,–,–,–,–,·
O=C1c2ccccc2C(=O)c2c1ccc(O)c2O,7.1µM,–,–[2.33 µM],50µM,·,·
O=C(COC(=O)c1cc(Br)ccc1O)Nc1cc(S(=O)(=O)N2CCCC2)ccc1Cl,–,56µM,–,–,·,·
Cc1ccc(CNC(=O)NC2COc3ccccc3C2)cc1 (configuration not stated),–,·,–,–,–,·
O=C(CN1C(=O)c2ccccc2C1=O)c1ccccc1,–,–,–[12.7 µM],–,–,·
c1ccc(-c2sc3ccccc3c2-c2ccc(OCCN3CCCC3)cc2)cc1,–,·,·,50.1µM,·,–
O=C(Nc1ccc(F)cc1F)c1ccc(CN2CC(=O)N3CCCCC3C2=O)cc1 (configuration not stated),–,·,–,–,–,·
CCOc1cccc(C(=O)Nc2ccc(-c3nc4ncccc4o3)cc2C)c1,–,·,–,–,–,·
CN1CCN(c2ccnc(-c3ccc(N(C)C)cc3)n2)CC1,·,–,–[0.501 µM],·,·,·
N#Cc1nc(Nc2cc(F)cc(F)c2)nc(Nc2cc(F)cc(F)c2)n1,·,·,·,–,·,·
C=CCn1c(COc2ccc(Cl)cc2)nnc1SCc1ccc(C#N)cc1,–,–,28.2µM,?,–,–
Cc1ccc(NC(=O)/C=C/c2ccc(C)o2)c(C)c1,?,·,11µM,?,79µM,·
CCC(=O)N1CCc2cc(Br)cc(S(=O)(=O)N3CCC(C(=O)Nc4ccccc4CC)CC3)c21,–,·,–,–,–,·
Cc1c(N=C2Nc3cccc4cccc2c34)c(=O)n(-c2ccccc2)n1C,–,–,–,–,–,–
CCCCN1C(=O)/C(=C(/C#N)C(=O)N2CCCC2)c2ccccc21,–,–,–[12.7 µM],–,–,·
CSCCC(NC(=O)/C(=C/c1ccco1)NC(=O)c1ccco1)C(=O)O (configuration not stated),–,·,·,39.8µM,·,·
O=C(CN1C(=O)CC(c2ccco2)Sc2ccccc21)Nc1ccc(Br)cc1 (configuration not stated),–,·,–,–,–,·
O=c1c2c(nc3c(-c4ccccc4)c[nH]n13)CCC2,–,–,–,–,–,–
SMILES,HP1b binding inh,Sfp PPTase inh,G9a inh,JMJD2A Tudor inh,BAZ2B inh,L3MBTL1 block
C/C(=N\NC(=O)c1ccc2c(c1)OCO2)c1ccc2c(c1)OCO2,–,–,–,–,–,–
C=CCn1c(O)c(N=NC(=S)Nc2ccccc2F)c2ccccc21,?,–,11µM,10µM,?,·
N#CC(C#N)=c1ccc2c(c1)N1C3=C(CCCC3)CC3CCCCC31N=2 (configuration not stated),?,–,2.2µM,45µM,1.8µM,?
COc1ccc(/C=C/C(=O)c2cccc(-n3cnnn3)c2)cc1O,–,–,–,–,–,·
Cc1sc(NC(=O)CSc2nnnn2C)c(C#N)c1C,–,–,·,–,–,–
CCCN(C(=O)C1CSC2(C)CCC(=O)N12)c1c(N)n(Cc2ccccc2)c(=O)[nH]c1=O (configuration not stated),–,·,?,–,–,–
COc1ccc(N2CCN(Cc3nnnn3C3CCCCC3)CC2)cc1,?,–,50µM,–,–,–

# Screening results: PubChem BioAssay, National Center for Advancing Translational Sciences (NCATS)
